Source: PubChem BioAssay
Compounds with a hit are over-represented: about 19% of the library has one in this group of screens.
TDP1 cell noCPT: qHTS for Inhibitors of human tyrosyl-DNA phosphodiesterase 1 (TDP1): qHTS in cells in absence of CPT; actives 15% (n = 420,000); Potency, µM (titrated, usually from 46.2 µM), inactives show at the highest dose activity change, negative = growth inhibition, hits mostly inhibitors; AID 686978, 2013; DT40 Tdp1-/- hTDP1 cells, no CPT, ATP luminescence, 48 h; further: nearly all actives have a fitted effect of over 55% in size
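Cells were dispensed at 400 per well, compounds added by pin tool, plates incubated ≥48 hr at 37 °C, then CellTiter-Glo added for 30 min at room temperature before luminescence reading. Line: DT40 Tdp1-/- complemented with hTDP1; camptothecin omitted.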
HT1080 IDH1KD tx: kills HT-1080 cells with IDH1 knockdown | HT-1080 IDH1 knockdown viability, ATP luminescence, 48 h | actives 2% (n = 360,000) | Potency, µM (top dose mostly 46.1 µM), without a hit: top-dose activity, negative = toxicity, most hits filed as cytotoxic;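 further: 0% = DMSO wells and -100% = cell-free medium wells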
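IDH1KD HT-1080 cells, 750/well, RPMI + 5% FBS; compound pinned after 2 h settling; 48 h, 37 °C; CellTiter-Glo luminescence; % activity normalised to DMSO and no-cell wells; curves fitted, classed by r2 and efficacy.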
TDP1 cell CPT: growth inhibition of DT40 Tdp1-/-;hTDP1 cells with camptothecin (screen for TDP1 inhibitors) | chicken DT40 Tdp1-/-;hTDP1 cells + 20 nM CPT, ATP luminescence, 48 h | Potency, µM (titrated, usually from 46.2 µM), for inactives: at the top dose activity change, negative = growth inhibition, hits mostly inhibitors | actives 12% (n = 420,000); further: nearly all actives have a fitted effect of over 55% in size
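Chicken DT40 Tdp1-/- cells stably complemented with human TDP1 were seeded at 400 cells/well in medium containing 20 nM camptothecin, exposed to pin-transferred compounds, and grown at 37 °C for at least 48 hr. Viability was read as ATP luminescence.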
KB-V1 MDR tox: kills drug-selected multidrug resistant KB-V1 cells. KB-V1 MDR cells viability, CellTiter-Glo, 72 h. Potency, µM (titrated, usually from 46.1 µM), hits mostly cytotoxic. actives 3.4% (n = 400,000); further: nearly all actives have a fitted effect of over 60% in size
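Cells of the MDR subline KB-V1 are plated, dosed with compound at multiple concentrations, and incubated 72 h at 37 degrees C; CellTiter-Glo is then added and luminescence read after 10 min.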
KB-3-1 tox: KB-3-1 parental cell cytotoxicity | actives 1.4% (n = 400,000) | Potency, µM (top dose mostly 46.1 µM), hits mostly cytotoxic | AID 1347075 | KB-3-1 viability, CellTiter-Glo ATP luminescence, 72 h; further: nearly all actives have a fitted effect of over 60% in size
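Cells are dispensed, compounds pinned in, plates held at 37 °C for 72 h, then CellTiter-Glo is added and luminescence read after 10 minutes. Cell line: parental KB-3-1 in phenol-red-free DMEM, 10% FBS.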
HT1080-NT tox: kills 2HG-producing HT-1080-NT fibrosarcoma cells. HT-1080-NT fibrosarcoma viability, CellTiter-Glo ATP luminescence, 48 h. Potency, µM (doses to about 46.1 µM), inactives show at the highest dose activity, negative = less viability, most hits filed as cytotoxic. actives 1.6% (n = 360,000);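 further: NT is the 2HG producing partner of a matched IDH1 knockdown line; 0% = DMSO-treated cells and -100% = media-only wells without cells; nearly all actives have a fitted effect of over 55% in size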
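Luminescent CellTiter-Glo readout after 48 hours of compound exposure at 37 degrees C defined viability of HT-1080-NT cells. Activity was normalized to DMSO wells and cell-free media wells; concentration-response curves were fitted and assigned curve classes.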
Starred values were filed as active, the others as inactive; i = inactive; ? = inconclusive; · = no result shown. The call rests on the fitted dose curve; in most records, active means well fitted curve in the direction sought with a large enough effect; inconclusive means small, poorly fitted or top-dose-only effect, or another doubt; inactive means no such curve, though single readings can be large; an effect the other way counts as inactive or inconclusive. Unless noted, on the % scale 0 is the no-effect control and ±100 the full control effect; potency means the concentration at half of the fitted maximal effect.

SMILES	TDP1 cell noCPT	HT1080 IDH1KD tx	TDP1 cell CPT	KB-V1 MDR tox	KB-3-1 tox	HT1080-NT tox
Cc1cc(Cl)ccc1OCC(=O)NNC(=O)C1CCCO1 (centres undefined)	-2%	11%	2%	i	i	17%
CCCOc1ccc(CNC(=O)Cn2cc3c(n2)-c2c(oc(C(=O)N4CCOCC4)c2C)CC3)cc1	23µM*	·	?	·	·	·
COc1ccccc1C(c1nnnn1Cc1ccco1)N1CCN(c2cccc(C)c2C)CC1 (centres undefined)	16µM*	?	18µM*	?	?	-24%
Cc1cc(NC(=O)Nc2ccc(C)c(C)c2)no1	-102%	-4%	23µM*	i	i	29µM*
O=C1N[C@@H](Cc2ccccc2)COC(=O)[C@H](Cc2ccc(F)cc2)C/C=C\C[C@@H]1CC(=O)N(CCO)Cc1ccccc1	?	-20%	?	i	?	-14%
COc1cccc(NC(=O)c2cc3c(=O)n4ccccc4nc3n(CC(C)C)c2=N)c1	5.8µM*	7%	6.5µM*	i	i	-1%
COc1ccccc1C(=O)NCC(=O)N1CCN(C/C=C/c2ccccc2)CC1	?	8%	?	8.2µM*	i	-3%
Cc1cccc(C(=O)N2CCC(=O)N([C@H](COCc3cccc(Cl)c3)Cc3ccccc3)CC2)c1	18µM*	?	23µM*	i	i	?
O=[N+]([O-])c1ccc(NC(=S)NCc2ccc(F)cc2)cc1	15µM*	23µM*	?	?	?	?
Cc1ccc(N2CC(C(=O)Nc3c4c(nn3C(C)(C)C)CS(=O)(=O)C4)CC2=O)cc1C (centres undefined)	-16%	-1%	-19%	·	·	-5%
Cc1ccc2c(c1)N(CC(=O)Nc1ccccc1C(F)(F)F)C(=O)c1cccnc1O2	?	·	?	i	i	·
CCN1CCN(c2cc(C)c3cc(NC(=O)c4cccc(C(F)(F)F)c4)ccc3n2)CC1	13µM*	·	10µM*	i	i	·
O=C(CCS(=O)(=O)c1cc(Br)cc2c1N(C(=O)C1CC1)CC2)Nc1ccc(F)cc1	-4%	·	-3%	i	i	·
CN(C)CC(O)COC(c1ccc(Cl)cc1)c1ccc(Cl)cc1 (centres undefined)	21µM*	?	?	i	i	21µM*
CCc1nn2c(=O)c(S(=O)(=O)Nc3ccc(C(C)C)cc3)c(C)nc2s1	16µM*	7%	?	i	i	25%
CC(C)c1ccc(NC(=S)Nc2ccc3[nH]c(=O)[nH]c3c2)cc1	4%	7%	-3%	?	i	6%
CCc1nc(SCC(=O)N2CCCC2)c2ccccc2n1	-10%	-29%	-1%	i	i	11%
COc1cc(/C=c2\s/c(=C(/C#N)C(=O)N3CCCC3)n(-c3ccccc3)c2=O)ccc1O	9.2µM*	8%	?	i	i	-2%
CCc1ccc(NC(=O)CC2C(=O)N(c3ccc(Cl)cc3)C(=O)N2C2CCCC2)cc1 (centres undefined)	18µM*	·	?	·	·	·
CCCCNC(=O)C1(C)CCN1Cc1ccc(C#N)cc1 (centres undefined)	-12%	?	-24%	?	i	1%
Cc1ccc(NC(=O)c2cnc(SCC(=O)N3CCOCC3)n(C)c2=O)cc1	-23%	·	-11%	·	·	·
CC(C)NC(=O)N1Cc2cc(C(=O)NC3CCCC3)nc(-c3cccc(-c4cccnc4)c3)c2[C@H]1CCO	?	?	?	i	i	?
Cc1nn2c(=O)cc(CN(C)c3ccccc3)nc2s1	12%	·	6%	i	i	·
CCOC(=O)N1CCc2c(sc(NCc3cccc(F)c3)c2C(=O)Nc2ccc(OC)cc2)C1	16µM*	·	?	·	·	·
CC(C)NC(=O)Nc1nnc([C@H]2C[C@H](O)[C@@H](CO)O2)s1	3%	18%	-1%	i	i	-2%
